Shown are actives, neighbours in structure and some others; about 12% of the full set was active somewhere.
WT yeast gro inh – growth inhibition of WT yeast, mitochondrial fusion screen; mitochondrial fusion phenotypic screen, WT strain; inhibition, % at 10 µM; 190,000 tested, 2.1% active; AID 1362; in the data active means inhibition above about 58%; tested in S. cerevisiae
Calpain2 inh – inhibitors of pig calpain II. purified calpain II, fluorogenic peptide substrate, 30 min. 220,000 tested, 0.37% active. inhibition, % at 16 µM;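 active means inhibition above about 50%, limit read from the data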
KCC2 mod – modulates chloride dependent transport by human KCC2; KCC2 cells, thallium flux FluoZin-2 fluorescence; B-score of Tl+ flux slope (higher = more flux/activation; lower = inhibition) at 10 µM; 190,000 tested, 2.2% active;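 active means thallium flux slope and its plate-corrected score both differing from the plate sample mean at a set confidence after two filtering rounds, in either direction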;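 further: slope of fluorescence scaled to starting intensity during 10 to 20 s after thallium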
ROMK primary – modulates human ROMK potassium channel activity; B-score at 10 µM; Tet-inducible ROMK, thallium flux fluorescence; actives lie on both sides; 130,000 tested, 2% active; P48048; AID 1918;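 active means signal ratio slope over the read window, or its plate-corrected B-score, at least 3 SD from the plate mean, either direction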;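 further: B-score of the F/F0 ratio slope over 7 to 12 s after thallium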
Target sequence (P48048 whole entry, looked up): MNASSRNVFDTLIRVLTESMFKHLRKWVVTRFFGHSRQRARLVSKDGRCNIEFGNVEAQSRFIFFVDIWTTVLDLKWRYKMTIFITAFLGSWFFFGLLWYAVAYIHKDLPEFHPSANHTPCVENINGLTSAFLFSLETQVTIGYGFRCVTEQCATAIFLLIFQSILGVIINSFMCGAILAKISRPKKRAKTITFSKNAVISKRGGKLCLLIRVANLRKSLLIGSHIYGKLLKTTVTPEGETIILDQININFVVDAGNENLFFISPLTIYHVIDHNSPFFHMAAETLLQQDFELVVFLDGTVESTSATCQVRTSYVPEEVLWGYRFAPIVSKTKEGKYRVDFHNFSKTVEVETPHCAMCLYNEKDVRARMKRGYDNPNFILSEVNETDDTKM
L major viab – reduces viability of Leishmania major promastigotes; AID 1063; resazurin fluorescence viability; 200,000 tested, 9% active; inhibition, % at 10 µM; in the data active means inhibition above about 50%;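 further: promastigotes grown with compound for 44 hours at 28 °C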
Starred values were filed as active, the others as inactive.

Results for Cc1ccc(S(=O)(=O)Nc2cccc(CP(=O)(c3ccccc3)c3ccccc3)c2)cc1 ?
Calpain2 inh: -3

Results for COC(=O)c1cc(=O)n(CCc2ccccc2F)c(=Nc2ccc(F)c(Cl)c2)s1 ?
WT yeast gro inh: 1; Calpain2 inh: -2; KCC2 mod: 0.63; L major viab: 99*

Results for CC(C)(C)C(=O)NC(=S)NNC(=O)c1ccc(-c2ccccc2)cc1 ?
WT yeast gro inh: 67*; Calpain2 inh: -69; KCC2 mod: 87*; ROMK primary: 6.1*; L major viab: 97*

How did COc1cc2oc3ccccc3c2cc1N(CC(=O)N(C)C)S(=O)(=O)c1ccccc1 do in these assays?
WT yeast gro inh: -11; Calpain2 inh: 10; KCC2 mod: -0.64; ROMK primary: -0.37; L major viab: 15

Results for O=S(=O)(c1ccccc1)N1CCN(CC2CC3C=CC2C3)CC1 (stereo not given) ?
WT yeast gro inh: 0; Calpain2 inh: 8; KCC2 mod: 0.28; ROMK primary: -0.63; L major viab: -3

How did Cc1nn(Cc2ccc(C(=O)Nc3nccs3)cc2)c(C)c1Cl do in these assays?
WT yeast gro inh: -2; Calpain2 inh: -15; KCC2 mod: 0.45; ROMK primary: -0.46; L major viab: 20

Results for CCOCCc1c(O)nc(SCC)[nH]c1=O ?
Calpain2 inh: -8; KCC2 mod: -0.032; ROMK primary: -0.45

How did CCc1ccccc1OCCCOc1ccc(OC)cc1 do in these assays?
WT yeast gro inh: 7; Calpain2 inh: 8; KCC2 mod: -0.99; L major viab: -2

What do the screens show for `N=c1n(CCN2CCCCC2)c2ccccc2n1CC(O)COc1ccccc1` (stereo not given)?
WT yeast gro inh: -21; Calpain2 inh: 19; KCC2 mod: 0.87; L major viab: 101*

What do the screens show for `Cn1c(=O)c2c(nc(CN3CCN(CCO)CC3)n2Cc2cccc3ccccc23)n(C)c1=O`?
WT yeast gro inh: -4; Calpain2 inh: 19; KCC2 mod: -1.3; L major viab: 99*

How did Cc1ccc(NC(=S)N2CCN(CCN3C(=O)c4cccc5cccc(c45)C3=O)CC2)cc1 do in these assays?
WT yeast gro inh: 6; Calpain2 inh: 19; KCC2 mod: -0.67; ROMK primary: 0.44; L major viab: 100*

What do the screens show for `Cc1cccc(N2CCN(C(=O)CSc3ccsc3[N+](=O)[O-])CC2C)c1` (stereo not given)?
WT yeast gro inh: 18; Calpain2 inh: -29; KCC2 mod: 0.8; L major viab: 64*

Results for CN1CCCC(C#CC(O)(c2ccccc2)c2ccccc2)C1 (stereo not given) ?
WT yeast gro inh: -19; Calpain2 inh: 18; ROMK primary: -1.2; L major viab: 78*

How did Cc1ccc(C2C(C#N)=C(N)N(c3cccnc3)C3=C2C(=O)CCC3)c(C)c1 (stereo not given) do in these assays?
WT yeast gro inh: -41; Calpain2 inh: -12; KCC2 mod: -0.65; ROMK primary: 0.82; L major viab: 4

What do the screens show for `CC1(C)CC(=O)C/C(=N\NC(=O)C2CC23CCC3)C1` (stereo not given)?
WT yeast gro inh: -1; Calpain2 inh: -31; KCC2 mod: 1.6; ROMK primary: -0.94; L major viab: 1

How did COc1ccc2c(C=O)cn(C)c2c1 do in these assays?
WT yeast gro inh: -7; Calpain2 inh: 15; KCC2 mod: 0.52; ROMK primary: 0.34; L major viab: -2

Results for CCCn1nc(C(=O)OCn2nnc3ccccc3c2=O)c2ccccc2c1=O ?
WT yeast gro inh: 6; Calpain2 inh: 12; KCC2 mod: -1.7; ROMK primary: 1.5; L major viab: -2

Results for CCOC(=O)C1CCN(CC(O)COCc2ccc3c(c2)OCO3)CC1 (stereo not given) ?
WT yeast gro inh: -4; Calpain2 inh: 9; KCC2 mod: 0.0024; ROMK primary: 0.5; L major viab: 86*

Results for Clc1ccc(OCCn2ccnc2)c(Cl)c1 ?
WT yeast gro inh: 6; Calpain2 inh: 1; KCC2 mod: 0.5; L major viab: 25

Results for O=C(Nc1cccnc1)c1cc(-c2ccco2)on1 ?
WT yeast gro inh: -3; Calpain2 inh: 3; ROMK primary: 0.29; L major viab: -3

How did CC12C(=O)N(c3ccc(OC(=O)c4ccco4)cc3)C(=O)C1C1c3ccccc3C2c2ccccc21 (stereo not given) do in these assays?
WT yeast gro inh: 4; Calpain2 inh: 26; KCC2 mod: 0.084; ROMK primary: 0.0048; L major viab: 58*

What do the screens show for `Cc1ccc(-c2nc(=S)c3c(n2Cc2ccco2)CCCC3)cc1`?
WT yeast gro inh: 6; Calpain2 inh: 38; KCC2 mod: 25*; ROMK primary: 0.5; L major viab: 31

What do the screens show for `Cc1ccc(Nc2nc(-c3ccc(S(=O)(=O)N4CCCC4)cc3)cs2)cc1C`?
WT yeast gro inh: 11; Calpain2 inh: -105; KCC2 mod: -0.45; ROMK primary: 0.39; L major viab: 90*

What do the screens show for `CCC(C)(C)c1ccc(OCCCC[n+]2ccc(C)cc2)c(C(C)(C)CC)c1`?
WT yeast gro inh: 99*; Calpain2 inh: 29; KCC2 mod: -1.2; ROMK primary: -5.9*; L major viab: 100*

Results for O=C(CSc1nc2ccccc2[nH]1)N1CCN(S(=O)(=O)c2ccc(Cl)cc2)CC1 ?
WT yeast gro inh: -5; Calpain2 inh: 2; KCC2 mod: -1.1; ROMK primary: -0.33; L major viab: 64*

What do the screens show for `COc1cccc(Nc2nnc(SCC(=O)N(CC(C)C)CC(C)C)s2)c1`?
WT yeast gro inh: 6; Calpain2 inh: 16; KCC2 mod: -1.3; L major viab: 99*

Results for COc1cc(SC)ccc1C(=O)NCCOc1ccc(F)cc1 ?
WT yeast gro inh: 16; Calpain2 inh: 25; KCC2 mod: -1.7; L major viab: 58*

What do the screens show for `Cc1ccc(C)c(N2CCN(c3cnn(-c4nc5ccccc5s4)c(=O)c3Cl)CC2)c1`?
WT yeast gro inh: 4; Calpain2 inh: -25; KCC2 mod: 1.1; L major viab: 32

How did CN(CC(=O)Nc1ccccc1Br)Cc1nc2ccccc2c(=O)[nH]1 do in these assays?
WT yeast gro inh: -8; Calpain2 inh: 4; KCC2 mod: -0.03; ROMK primary: -0.27; L major viab: -4

Results for CCCCc1c(C)c(C#N)c2[nH]c3ccccc3n2c1=O ?
WT yeast gro inh: 39; Calpain2 inh: -61; KCC2 mod: -0.62; ROMK primary: 0.18; L major viab: 65*

What do the screens show for `COCCNC(=S)N1CCN(C/C=C/c2ccccc2)CC1`?
WT yeast gro inh: -2; Calpain2 inh: -3; KCC2 mod: -0.81; ROMK primary: -0.39; L major viab: 1

How did N=c1n(CCN2CCOCC2)c2ccccc2n1CC(O)COc1ccccc1 (stereo not given) do in these assays?
WT yeast gro inh: 3; Calpain2 inh: -15; KCC2 mod: 0.45; ROMK primary: -0.82; L major viab: 14

What do the screens show for `Cc1ccc(CNC(=O)C2CC3Cn4c(nc5cc(Cl)c(Cl)cc54)C3N2C)o1` (stereo not given)?
Calpain2 inh: 1; KCC2 mod: -0.61

What do the screens show for `O=C(/C=C/c1ccc2c(c1)OCO2)Nc1cc(S(=O)(=O)N2CCOCC2)ccc1N1CCOCC1`?
WT yeast gro inh: -34; Calpain2 inh: -12; KCC2 mod: 0.082; L major viab: 64*

What do the screens show for `CCC(C)NCCOCCOc1ccc(C)cc1OC` (stereo not given)?
WT yeast gro inh: 15; Calpain2 inh: 27; KCC2 mod: 1.7; ROMK primary: 0.23; L major viab: 40

Results for Cc1ccc(C)c(S(=O)(=O)c2c(N)n(/N=C/c3ccco3)c3nc4ccccc4nc23)c1 ?
WT yeast gro inh: -3; Calpain2 inh: -168; KCC2 mod: 0.1; L major viab: 94*

High-throughput results as filed in PubChem BioAssay.
